The list is not random: actives were taken first. Their share in the collection is about 1.4%.
AmpC inh no detg – inhibitors of E. coli AmpC beta-lactamase without detergent; Potency, µM (top dose mostly 57.1 µM), for inactives: at the highest dose activity change, negative = inhibition, most hits filed as inhibitors; actives 0.52% (n = 330,000); AmpC nitrocefin hydrolysis, absorbance 480 nm, 0.0001% Triton;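 also: plate controls were no compound for no effect and no enzyme for full effect; nearly all actives have a fitted effect of over 20% in size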
Target sequence (P00811 whole entry, looked up): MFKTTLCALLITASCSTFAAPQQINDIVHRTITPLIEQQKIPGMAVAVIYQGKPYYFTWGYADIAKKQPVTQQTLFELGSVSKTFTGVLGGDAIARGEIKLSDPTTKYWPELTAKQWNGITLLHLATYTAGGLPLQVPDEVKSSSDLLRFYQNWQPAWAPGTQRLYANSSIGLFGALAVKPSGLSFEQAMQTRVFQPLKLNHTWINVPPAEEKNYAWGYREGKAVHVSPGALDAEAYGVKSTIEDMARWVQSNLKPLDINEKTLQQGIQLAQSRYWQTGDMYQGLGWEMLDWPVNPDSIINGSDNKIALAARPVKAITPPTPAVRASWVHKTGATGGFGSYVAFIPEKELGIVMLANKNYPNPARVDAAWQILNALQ
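20 mM phosphate pH 7.0 + 0.01% (detergent screen) or 0.0001% Triton X-100; 5.3 nM AmpC reagent; cpd preinc 15 min RT; nitrocefin (800 uM stock) to start; A480 q20 s × 4 min; Activity was normalised to no-enzyme and no-compound control wells.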
Vaccinia mCherry – vaccinia inhibition (mCherry reporter); actives 0.63% (n = 310,000); AID 720579; Vaccinia virus mCherry reporter infection, fluorescence; Potency, µM (series often up to 36.5 µM), without a hit: top-dose activity change, negative = inhibition, most hits filed as inhibitors; calls by dose curve; tested in A549 cells; also: % is scaled to controls: 0 for no effect and ±100 for the full control effect; nearly all actives have a fitted effect of over 35% in size
AMA1 RON2 block – inhibitors of Plasmodium falciparum AMA1-RON2 interaction; actives 0.2% (n = 360,000); AID 720542; Potency, µM (top dose mostly 58.2 µM), without a hit: top-dose activity change, negative = inhibition, hits mostly inhibitors; AlphaScreen AMA1-biotinylated RON2 peptide binding;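 also: 0% = vehicle wells and -100% = peptide control; nearly all actives have a fitted effect of over 45% in size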
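AMA1 (3D7) with his tag at 25 nM final met compounds first, then biotinylated RON2 peptide at 25 nM; detection used donor plus acceptor beads, 10 µg/mL apiece, read by AlphaScreen after 30 min at room temperature.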
Vaccinia Venus – inhibitors of vaccinia virus (Venus reporter) | Vaccinia virus Venus reporter expression, fluorescence | Potency, µM (series often up to 36.5 µM), without a hit: at the highest dose activity change, negative = inhibition, actives largely listed as inhibitors | actives 0.46% (n = 330,000) | AID 720580; calls by dose curve; tested in A549 cells; also: % is scaled to controls: 0 for no effect and ±100 for the full control effect; nearly all actives have a fitted effect of over 30% in size
AmpC detergent – inhibitors of E. coli AmpC beta-lactamase with detergent | AmpC hydrolysis of nitrocefin, absorbance 480 nm, 0.01% Triton | Potency, µM (highest dose often 114 µM), for the others: at the highest dose activity change, negative = inhibition, most hits filed as inhibitors | actives 0.041% (n = 370,000) | AID 485294;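 also: 0% = no-compound wells and -100% = no-enzyme wells; nearly all actives have a fitted effect of over 25% in size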
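20 mM phosphate pH 7.0 + 0.01% (detergent screen) or 0.0001% Triton X-100; 5.3 nM AmpC reagent; cpd preinc 15 min RT; nitrocefin (800 uM stock) to start; A480 q20 s × 4 min; Activity was normalised to no-enzyme and no-compound control wells.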
SARS PLpro yeast – inhibitors of SARS-CoV papain-like protease in yeast; Potency, µM (highest dose often 32.9 µM), for the others: at the highest dose activity, positive = growth rescue, usual class: activators; actives 0.19% (n = 330,000); S. cerevisiae expressing SARS-CoV PLpro, growth rescue; calls by dose curve; also: 0% is about no effect; nearly all actives have a fitted effect of over 55% in size
* hit, by the source's call; i = inactive; ? = inconclusive; . = no result shown; ! = not active in a repeat; [ ] = dose if it differs, or a comment. Unless noted, calls follow the shape of the dose curve; as a rule, active = well fitted curve in the direction sought with a large enough effect; inconclusive = small, poorly fitted or top-dose-only effect, or another doubt; inactive = no such curve, though single readings can be large; an effect the other way counts as inactive or inconclusive. Potency is read from the fitted curve at half-maximal effect.

SMILES	AmpC inh no detg	Vaccinia mCherry	AMA1 RON2 block	Vaccinia Venus	AmpC detergent	SARS PLpro yeast
COc1cc(-c2nnc3sc(C4CCCCC4)nn23)cc(OC)c1OC	121%	?	0%	5.6µM*	?	-2%
CCCOc1ccc(C(=O)Nc2ccc(NC(=O)c3ccccc3)c(Br)c2)cc1	.	-20%[7.34 µM]	.	-16%[7.34 µM]	16%	.
c1ccc2ncccc2c1	-19%	4%	11%	-8%	.	2%
COC(=O)[C@H](C)N(Cc1ccc(Cl)c(Cl)c1)S(=O)(=O)CCN1CCCC1	71%	?	-1%	?	.	2%
Cc1cccc(N2C(=O)NC(=O)/C(=C\c3cc(C)n(-c4sc5c(c4C#N)CCCC5)c3C)C2=O)c1C	32µM*	-9%	0%	1%	-7%	-16%
COC(=O)c1cccnc1SCc1ccccc1	-16%	.	21%	.	-13%	10%
O=C1CC(=O)CC(c2ccccc2)C1	-31%	i	-3%	7%	-6%	-6%
NS(=O)(=O)c1ccc(N=Nc2ccc(O)c3ncccc23)cc1	?	?	-86%	10µM*	-6%	4%
CCc1ccc(CN2CCN(Cc3ccc(SC)cc3)CC2)cc1	33%	-30%	13µM*	-29%	-13%	-7%
CCc1noc(C)c1C(=O)N1CCOc2ccc(CN3CCCC(C(=O)c4cccnc4)C3)cc2C1 (stereo not drawn)	.	-4%	.	-17%	.	.
Cc1oc2ncn(CC(C)C)c(=O)c2c1C(=O)Nc1cc(F)ccc1F	.	-8%	.	4%	-4%	.
CCN(CC)S(=O)(=O)c1cc(NC(=O)COC(=O)C2CCC2)ccc1C	-15%	.	0%	.	4%	-4%
CCCN1CC23C=CC(O2)C(C(=O)O)C3C1=O (stereo not drawn)	35µM*	-8%	0%	-1%	?	-1%
O=C(Nc1ccccc1C(=O)OCc1cc(=O)n2ccsc2n1)c1cccc(F)c1	.	i	.	-21%	-11%	.
CC1(C)CC(C(=O)N2CCOc3ccc(CN4CCC(Oc5cccnc5)CC4)cc3C2)CCO1 (stereo not drawn)	.	-1%	.	-17%	.	.
Cc1nc([N+](=O)[O-])cn1CC(=O)c1ccc2c(c1)OCCCO2	.	-7%	.	-8%	.	.
CCOc1ccc(NC(=O)CSc2oc(-c3ccc(F)cc3)nc2S(=O)(=O)c2ccc(C)cc2)cc1	.	?	.	?	5%	.
COc1ccccc1C1CN(Cc2ccc(Sc3nncn3C)o2)Cc2ccccc2O1 (stereo not drawn)	.	-13%	.	-7%	.	.
CN(C1=C(NC(=O)c2ccc(Cl)cc2)C(=O)c2ccccc2C1=O)c1ccccc1	-18%	-1%	10µM*	?	-1%	-24%
O=C(NCC1(N2CCOCC2)CCCC1)c1cnn(-c2ncc3c(n2)-c2ccccc2CC3)c1C1CC1	.	-19%	.	-15%	.	.
COCC(=O)n1nc(-c2ccccc2)nc1NCc1ccc(N(C)C)cc1	-6%	i	22µM*	-5%	3%	-1%
CCc1cc(C(=O)NCC2Cc3cccc(-c4ccc(C(=O)OC)cn4)c3O2)no1 (stereo not drawn)	.	-15%	.	-2%	.	.
COC(=O)c1ccccc1C(=O)N1CCc2c(cnc(C)c2CNC(=O)c2ccccc2F)C1	.	-11%	.	-5%	.	.
C=C1C(=O)O[C@H]2C[C@H]1[C@@H](OC(C)=O)C/C(C)=C/CC/C(C)=C\CC[C@]2(C)O	.	10µM*	-5%	10µM*	.	.
Cn1nc(C(=O)Nc2cccc(Cl)c2)cc1C(=O)Nc1cccc(Cl)c1	16µM*	.	-2%	.	-4%	2%
SMILES	AmpC inh no detg	Vaccinia mCherry	AMA1 RON2 block	Vaccinia Venus	AmpC detergent	SARS PLpro yeast
CCOC(=O)N1CCN(c2ncnc3nc[nH]c23)CC1	45µM*	?	-9%	-22%	?	0%
CCc1ccc2[nH]c3nc(N/N=C/c4ccc(O)cc4O)nnc3c2c1	-24%	1.8µM*	54%	-25%	?	?
O=C(C=P(c1ccccc1)(c1ccccc1)c1ccccc1)c1ccccc1-c1ccccc1C(=O)C=P(c1ccccc1)(c1ccccc1)c1ccccc1	.	?	?	3.5µM*	.	.
CCN(CCO)C(=O)c1cnn(-c2ncc3c(n2)-c2ccccc2CCC3)c1C1CC1	.	-18%	.	-19%	.	.
COc1ccc(NC(=O)/C(Cl)=C(/Cl)S(=O)Cc2ccc(Cl)cc2)cn1 (stereo not drawn)	-20%	5.6µM*	3%	7.9µM*	-2%	-25%
COc1ccc(NC(=O)c2c(NC(=O)c3ccncc3)sc3c2CCC(C(C)(C)C)C3)cc1 (stereo not drawn)	.	10µM*	.	?	2%	.
O=C(CN1CCCC1)Nc1ccccc1Cl	-3%	.	0%	.	-2%	0%
CCN1CCC(N[C@H]2C[C@@H](C(=O)NC)N(Cc3cccc4ccccc34)C2)CC1	.	-7%	.	-2%	.	.
O=C(NCCO)c1ccc2nc(-c3ccco3)c(-c3ccco3)nc2c1	-7%	-7%	?	-15%	2%	-11%
CCN1/C(=C/C(C)=C/c2sc3ccccc3[n+]2CC)Sc2ccccc21	14%	i	28µM*	i	1%	-19%
Cc1ccccc1CS(=O)(=O)c1nnc([C@H](Cc2ccccc2)NC(=O)OC(C)(C)C)o1	13µM*	-23%	17%	-29%	28µM*	-37%
C/C(=N\NC(N)=S)C12CC3CC(CC(C3)C1)C2	-33%	11µM*	24%	8.9µM*	-2%	7%
CCOc1ccc(C(=O)Nc2cccc(-c3nc4cc(Cl)cc(Cl)c4o3)c2)cc1	.	-4%	.	0%	13%	.
O=C(CNCc1cccs1)Nc1ccc(N2CCCCCC2)cc1	7%	-27%	35µM*	-13%	-3%	2%
Cn1cccc1C(=S)N1CCOCC1	-23%	-13%	0%	0%	?	1%
Cn1c(SCC2CCCO2)nnc1C1CCN(Cc2ccc(-c3cccc(Cl)c3)o2)CC1 (stereo not drawn)	.	i	.	-15%	.	.
O=S(=O)(N/N=C/c1ccc(N2CCOCC2)cc1)c1ccc(Br)cc1	11µM*	.	-1%	.	?	-3%
COC(=O)C1=C(C)NC(C)=C(C(=O)OCC(C)C)C1c1ccccc1[N+](=O)[O-] (stereo not drawn)	.	?	14µM*	-28%	.	.
CC(NC(=O)Nc1ccc(Cl)cc1)C(c1cccs1)N1CCOCC1 (stereo not drawn)	2.5µM*	27%	-6%	1%	?	1%
CCN(CC)S(=O)(=O)c1ccc(-c2nnc(SCc3nnc(-c4ccc(C)cc4)o3)n2CC)cc1	-1%	.	16%	.	-7%	0%
Cc1c(C(=O)N2CCCCC2)sc2ncnc(NCCN(C)C)c12	.	-6%	.	0%	.	.
CN(C)c1ccc(N=Nc2ccccc2C(=O)OCC(=O)N(C)c2ccccc2)cc1	8%	.	14µM*	.	-12%	-16%
